Experimental data from PMC7862700, “An all-to-all approach to the identification of sequence-specific readers for epigenetic DNA modifications on cytosine”.

Legend:
Assay in all cases: DAPPL (digital affinity profiling via proximity ligation, sequencing); 10 mM Tris-HCl pH 7.5, 50 mM NaCl, 1 mM DTT, 4% glycerol, room temperature, 30 min; GST-TFs on glutathione beads, 16-mer random dsDNA library, 0.1% formaldehyde crosslink after washing; high values mean tight binding
FLI1 = molecular target: T1, FLI1 (Homo sapiens, UniProt Q01543 1-452); settings: protein: recombinant; tags: N-terminal GST; dsDNA, one strand shown
T1 sequence: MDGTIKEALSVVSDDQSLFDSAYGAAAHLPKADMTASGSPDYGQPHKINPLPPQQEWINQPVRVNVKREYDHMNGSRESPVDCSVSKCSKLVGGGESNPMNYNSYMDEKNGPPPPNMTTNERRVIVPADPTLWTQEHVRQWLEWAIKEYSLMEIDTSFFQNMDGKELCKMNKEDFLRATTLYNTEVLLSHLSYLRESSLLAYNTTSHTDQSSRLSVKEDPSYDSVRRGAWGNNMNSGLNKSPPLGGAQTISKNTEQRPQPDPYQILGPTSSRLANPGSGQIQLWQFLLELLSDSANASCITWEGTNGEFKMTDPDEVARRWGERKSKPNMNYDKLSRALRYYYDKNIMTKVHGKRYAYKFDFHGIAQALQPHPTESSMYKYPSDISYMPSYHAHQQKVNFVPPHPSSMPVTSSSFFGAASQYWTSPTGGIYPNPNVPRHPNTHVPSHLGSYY
Procedure, shortened: (§1)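 Pools of DNA-barcoded human transcription factors, expressed in yeast as GST fusions on glutathione beads and combined with a tag-only sample, were incubated with 200 nmole of a 16-mer random double-stranded DNA library. Incubation took 30 min at room temperature in Tris/NaCl/DTT/glycerol buffer and was followed by washing, 0.1% formaldehyde crosslinking, proximity ligation (BsaI/T4 ligase, 1 h, 37 °C), PCR amplification and sequencing on an Illumina NextSeq500. Binding signal is the ratio of a hexamer's read frequency for a factor to its frequency for the tag-only sample.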

ELK1 = molecular target: T2, ELK1 (Homo sapiens, UniProt P19419 1-428); settings: protein: recombinant; tags: N-terminal GST; dsDNA, one strand shown
T2 sequence: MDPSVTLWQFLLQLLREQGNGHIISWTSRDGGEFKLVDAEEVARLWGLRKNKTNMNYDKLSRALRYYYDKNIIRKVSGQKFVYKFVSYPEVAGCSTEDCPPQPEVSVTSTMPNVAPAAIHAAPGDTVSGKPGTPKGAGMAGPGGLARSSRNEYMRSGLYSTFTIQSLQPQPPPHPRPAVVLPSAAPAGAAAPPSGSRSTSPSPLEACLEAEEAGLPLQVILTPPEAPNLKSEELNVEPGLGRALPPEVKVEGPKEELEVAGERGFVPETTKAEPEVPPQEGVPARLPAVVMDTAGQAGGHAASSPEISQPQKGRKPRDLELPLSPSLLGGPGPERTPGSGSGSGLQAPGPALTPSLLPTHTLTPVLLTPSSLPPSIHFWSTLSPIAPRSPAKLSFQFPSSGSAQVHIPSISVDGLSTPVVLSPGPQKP
Procedure, shortened: as §1

GABPA = molecular target: T3, GABPA (Homo sapiens, UniProt Q06546 1-454); settings: protein: recombinant; tags: N-terminal GST; dsDNA, one strand shown
T3 sequence: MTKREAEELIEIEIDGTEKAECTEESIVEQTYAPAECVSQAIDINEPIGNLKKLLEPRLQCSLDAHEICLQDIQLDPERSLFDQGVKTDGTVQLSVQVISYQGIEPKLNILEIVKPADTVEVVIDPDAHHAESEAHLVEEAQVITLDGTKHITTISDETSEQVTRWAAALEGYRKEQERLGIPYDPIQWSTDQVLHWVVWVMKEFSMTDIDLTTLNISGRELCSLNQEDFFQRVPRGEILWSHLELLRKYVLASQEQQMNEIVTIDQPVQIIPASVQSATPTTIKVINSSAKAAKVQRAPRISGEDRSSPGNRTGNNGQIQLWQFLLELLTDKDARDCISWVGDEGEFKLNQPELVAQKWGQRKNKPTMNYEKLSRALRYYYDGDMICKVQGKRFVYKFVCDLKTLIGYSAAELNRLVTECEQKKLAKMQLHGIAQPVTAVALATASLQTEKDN
Procedure, shortened: as §1

ERG = molecular target: T4, ERG (Homo sapiens, UniProt P11308 1-479); settings: protein: recombinant; tags: N-terminal GST; dsDNA, one strand shown
T4 sequence: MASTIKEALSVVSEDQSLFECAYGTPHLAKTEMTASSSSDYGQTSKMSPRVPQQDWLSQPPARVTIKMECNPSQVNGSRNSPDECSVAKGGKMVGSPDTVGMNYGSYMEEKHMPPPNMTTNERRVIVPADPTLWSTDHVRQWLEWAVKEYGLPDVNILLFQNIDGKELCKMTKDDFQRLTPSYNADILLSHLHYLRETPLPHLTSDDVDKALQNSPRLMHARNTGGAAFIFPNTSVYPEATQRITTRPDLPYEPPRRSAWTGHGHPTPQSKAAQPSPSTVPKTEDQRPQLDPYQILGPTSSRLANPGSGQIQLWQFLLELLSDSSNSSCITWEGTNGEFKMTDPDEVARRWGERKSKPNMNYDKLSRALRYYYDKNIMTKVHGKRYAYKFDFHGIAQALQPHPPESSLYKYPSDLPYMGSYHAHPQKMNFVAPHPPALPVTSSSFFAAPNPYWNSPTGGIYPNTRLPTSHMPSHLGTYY
Procedure, shortened: as §1

ELF1 = ELF1 (Homo sapiens, UniProt P32519 1-619); settings: protein: recombinant; tags: N-terminal GST; dsDNA, one strand shown
ELF1, sequence (P32519 whole entry): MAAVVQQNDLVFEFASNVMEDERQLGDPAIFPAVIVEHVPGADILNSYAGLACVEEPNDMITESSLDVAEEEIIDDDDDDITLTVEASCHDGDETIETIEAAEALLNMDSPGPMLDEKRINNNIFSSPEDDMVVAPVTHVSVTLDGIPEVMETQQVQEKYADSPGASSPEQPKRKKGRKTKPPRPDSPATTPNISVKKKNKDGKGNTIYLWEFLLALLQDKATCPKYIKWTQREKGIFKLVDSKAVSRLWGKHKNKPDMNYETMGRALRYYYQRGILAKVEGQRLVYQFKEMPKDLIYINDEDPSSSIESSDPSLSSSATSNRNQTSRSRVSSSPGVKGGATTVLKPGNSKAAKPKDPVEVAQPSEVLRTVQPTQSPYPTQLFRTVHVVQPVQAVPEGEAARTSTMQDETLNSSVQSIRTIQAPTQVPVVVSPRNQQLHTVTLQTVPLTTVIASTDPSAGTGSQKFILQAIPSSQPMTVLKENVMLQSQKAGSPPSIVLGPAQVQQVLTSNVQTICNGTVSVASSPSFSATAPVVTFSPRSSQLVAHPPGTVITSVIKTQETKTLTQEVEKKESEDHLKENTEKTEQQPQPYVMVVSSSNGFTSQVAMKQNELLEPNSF
Procedure, shortened: as §1

EHF = molecular target: T5, EHF (Homo sapiens, UniProt Q9NZC4 1-300); settings: protein: recombinant; tags: N-terminal GST; dsDNA, one strand shown
T5 sequence: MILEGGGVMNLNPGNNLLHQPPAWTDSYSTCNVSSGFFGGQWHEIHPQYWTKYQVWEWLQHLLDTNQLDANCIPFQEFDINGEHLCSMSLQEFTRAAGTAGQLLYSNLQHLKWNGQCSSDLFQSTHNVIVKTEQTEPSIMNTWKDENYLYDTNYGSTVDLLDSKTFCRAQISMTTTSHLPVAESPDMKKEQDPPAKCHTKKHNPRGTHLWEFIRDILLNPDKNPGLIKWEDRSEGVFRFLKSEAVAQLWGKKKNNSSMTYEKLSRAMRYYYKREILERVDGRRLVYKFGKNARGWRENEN
Procedure, shortened: as §1

SPI1 = SPI1 (Homo sapiens, UniProt P17947 1-270); settings: protein: recombinant; tags: N-terminal GST; dsDNA, one strand shown
Procedure, shortened: as §1

SPIB = SPIB (Homo sapiens, UniProt Q01892 1-262); settings: protein: recombinant; tags: N-terminal GST; dsDNA, one strand shown
SPIB, sequence (Q01892 whole entry): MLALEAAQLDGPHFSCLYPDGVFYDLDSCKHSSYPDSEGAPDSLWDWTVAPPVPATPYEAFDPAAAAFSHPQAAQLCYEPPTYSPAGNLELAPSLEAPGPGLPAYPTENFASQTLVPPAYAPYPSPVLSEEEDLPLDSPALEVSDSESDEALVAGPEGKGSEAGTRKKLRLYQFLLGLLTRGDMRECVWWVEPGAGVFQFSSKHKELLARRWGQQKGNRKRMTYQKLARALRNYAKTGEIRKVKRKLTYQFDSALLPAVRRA
Procedure, shortened: as §1

ELK3 = molecular target: T6, ELK3 (Homo sapiens, UniProt P41970 1-407); settings: protein: recombinant; tags: N-terminal GST; dsDNA, one strand shown
T6 sequence: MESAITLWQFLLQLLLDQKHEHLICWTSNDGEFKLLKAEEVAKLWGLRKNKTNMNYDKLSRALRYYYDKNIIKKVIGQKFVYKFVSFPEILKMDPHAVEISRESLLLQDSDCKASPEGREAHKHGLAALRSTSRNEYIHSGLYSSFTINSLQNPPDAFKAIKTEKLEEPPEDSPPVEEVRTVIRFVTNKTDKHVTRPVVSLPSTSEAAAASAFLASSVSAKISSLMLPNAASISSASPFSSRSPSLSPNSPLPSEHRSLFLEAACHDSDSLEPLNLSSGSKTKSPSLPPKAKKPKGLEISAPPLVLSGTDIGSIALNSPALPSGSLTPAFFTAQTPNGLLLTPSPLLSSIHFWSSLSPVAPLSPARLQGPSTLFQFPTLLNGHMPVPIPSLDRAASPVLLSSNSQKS
Procedure, shortened: as §1

FEV = molecular target: T7, FEV (Homo sapiens, UniProt Q99581 1-238); settings: protein: recombinant; tags: N-terminal GST; dsDNA, one strand shown
T7 sequence: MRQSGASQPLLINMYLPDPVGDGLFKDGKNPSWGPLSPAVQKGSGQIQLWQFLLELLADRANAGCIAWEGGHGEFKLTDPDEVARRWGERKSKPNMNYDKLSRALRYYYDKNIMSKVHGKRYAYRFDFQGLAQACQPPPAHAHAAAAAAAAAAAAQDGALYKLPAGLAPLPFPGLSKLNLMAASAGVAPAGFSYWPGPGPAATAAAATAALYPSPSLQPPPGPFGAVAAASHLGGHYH
Procedure, shortened: as §1

ETV5 = ETV5 (Homo sapiens, UniProt P41161 1-510); settings: protein: recombinant; tags: N-terminal GST; dsDNA, one strand shown
ETV5, sequence (P41161 whole entry): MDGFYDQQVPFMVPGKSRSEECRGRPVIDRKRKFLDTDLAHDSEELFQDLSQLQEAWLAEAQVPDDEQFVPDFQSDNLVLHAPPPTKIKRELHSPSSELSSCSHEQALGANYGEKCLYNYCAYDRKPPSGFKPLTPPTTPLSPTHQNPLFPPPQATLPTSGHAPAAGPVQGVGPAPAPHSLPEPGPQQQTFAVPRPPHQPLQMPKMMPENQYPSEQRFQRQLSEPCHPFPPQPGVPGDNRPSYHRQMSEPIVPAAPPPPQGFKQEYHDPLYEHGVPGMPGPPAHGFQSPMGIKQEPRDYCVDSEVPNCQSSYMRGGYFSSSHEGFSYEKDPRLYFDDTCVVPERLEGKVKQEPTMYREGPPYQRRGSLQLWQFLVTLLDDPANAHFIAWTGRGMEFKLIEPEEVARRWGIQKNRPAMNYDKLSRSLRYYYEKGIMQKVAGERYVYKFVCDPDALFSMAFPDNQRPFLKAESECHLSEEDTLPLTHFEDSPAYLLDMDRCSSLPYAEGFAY
Procedure, shortened: as §1

HSF1 = HSF1 (Homo sapiens, UniProt Q00613 1-529); settings: protein: recombinant; tags: N-terminal GST; chain copies: 3; dsDNA, one strand shown
HSF1, sequence (Q00613 whole entry): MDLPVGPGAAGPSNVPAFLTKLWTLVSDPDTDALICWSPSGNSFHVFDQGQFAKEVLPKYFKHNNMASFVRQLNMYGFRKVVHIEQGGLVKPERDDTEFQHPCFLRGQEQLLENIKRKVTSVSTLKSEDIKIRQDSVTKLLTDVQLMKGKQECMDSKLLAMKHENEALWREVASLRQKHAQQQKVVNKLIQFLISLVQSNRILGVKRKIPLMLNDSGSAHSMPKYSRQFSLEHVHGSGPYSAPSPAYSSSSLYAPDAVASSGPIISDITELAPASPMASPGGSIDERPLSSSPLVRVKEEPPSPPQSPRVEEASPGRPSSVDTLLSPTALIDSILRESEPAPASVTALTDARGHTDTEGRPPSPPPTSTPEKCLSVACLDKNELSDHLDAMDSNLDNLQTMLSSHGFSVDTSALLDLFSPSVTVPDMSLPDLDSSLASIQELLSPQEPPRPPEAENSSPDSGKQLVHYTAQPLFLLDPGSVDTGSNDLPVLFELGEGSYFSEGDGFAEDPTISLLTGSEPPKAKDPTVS
Procedure, shortened: as §1

SPIC = molecular target: T8, SPIC (Homo sapiens, UniProt Q8N5J4 1-248); settings: protein: recombinant; tags: N-terminal GST; dsDNA, one strand shown
T8 sequence: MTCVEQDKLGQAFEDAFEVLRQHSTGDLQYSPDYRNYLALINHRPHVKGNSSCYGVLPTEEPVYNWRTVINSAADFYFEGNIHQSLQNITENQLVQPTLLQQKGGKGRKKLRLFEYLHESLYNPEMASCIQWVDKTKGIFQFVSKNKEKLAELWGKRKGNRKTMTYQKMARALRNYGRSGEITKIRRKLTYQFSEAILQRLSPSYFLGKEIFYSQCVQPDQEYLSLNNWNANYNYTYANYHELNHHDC
Procedure, shortened: as §1

ELF4 = ELF4 (Homo sapiens, UniProt Q99607 1-663); settings: protein: recombinant; tags: N-terminal GST; dsDNA, one strand shown
ELF4, sequence (Q99607 whole entry): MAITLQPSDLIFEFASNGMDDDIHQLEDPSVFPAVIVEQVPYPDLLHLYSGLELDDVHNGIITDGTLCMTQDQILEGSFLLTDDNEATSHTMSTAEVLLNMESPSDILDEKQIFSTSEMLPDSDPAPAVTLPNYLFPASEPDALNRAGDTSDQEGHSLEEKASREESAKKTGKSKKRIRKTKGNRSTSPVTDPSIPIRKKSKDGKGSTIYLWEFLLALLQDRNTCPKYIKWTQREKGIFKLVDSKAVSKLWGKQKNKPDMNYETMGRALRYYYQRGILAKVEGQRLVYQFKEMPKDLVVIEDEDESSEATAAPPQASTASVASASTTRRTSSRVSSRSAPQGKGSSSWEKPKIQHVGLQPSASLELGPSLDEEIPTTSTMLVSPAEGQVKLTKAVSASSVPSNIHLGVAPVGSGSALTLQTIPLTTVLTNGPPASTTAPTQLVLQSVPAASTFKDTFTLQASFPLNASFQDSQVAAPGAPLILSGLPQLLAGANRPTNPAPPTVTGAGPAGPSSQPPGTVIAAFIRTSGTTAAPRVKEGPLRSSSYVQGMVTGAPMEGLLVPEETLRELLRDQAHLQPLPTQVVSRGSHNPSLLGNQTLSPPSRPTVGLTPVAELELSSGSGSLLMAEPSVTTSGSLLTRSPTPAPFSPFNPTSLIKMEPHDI
Procedure, shortened: as §1

ELK4 = molecular target: T9, ELK4 (Homo sapiens, UniProt P28324-2 1-405); settings: protein: recombinant; tags: N-terminal GST; dsDNA, one strand shown
T9 sequence: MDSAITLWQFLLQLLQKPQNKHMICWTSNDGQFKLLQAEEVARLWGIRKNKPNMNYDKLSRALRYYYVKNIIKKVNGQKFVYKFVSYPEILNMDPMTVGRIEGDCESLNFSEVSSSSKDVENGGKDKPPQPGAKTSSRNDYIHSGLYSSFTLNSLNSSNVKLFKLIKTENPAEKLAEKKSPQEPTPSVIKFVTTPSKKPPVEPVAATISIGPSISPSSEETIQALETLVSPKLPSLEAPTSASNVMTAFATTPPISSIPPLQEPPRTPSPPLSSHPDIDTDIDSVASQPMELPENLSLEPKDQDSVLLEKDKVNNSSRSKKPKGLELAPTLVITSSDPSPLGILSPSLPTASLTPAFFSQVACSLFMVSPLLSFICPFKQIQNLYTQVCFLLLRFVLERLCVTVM
Procedure, shortened: as §1

ETV2 = molecular target: T10, ETV2 (Homo sapiens, UniProt O00321 1-342); settings: protein: recombinant; tags: N-terminal GST; dsDNA, one strand shown
T10 sequence: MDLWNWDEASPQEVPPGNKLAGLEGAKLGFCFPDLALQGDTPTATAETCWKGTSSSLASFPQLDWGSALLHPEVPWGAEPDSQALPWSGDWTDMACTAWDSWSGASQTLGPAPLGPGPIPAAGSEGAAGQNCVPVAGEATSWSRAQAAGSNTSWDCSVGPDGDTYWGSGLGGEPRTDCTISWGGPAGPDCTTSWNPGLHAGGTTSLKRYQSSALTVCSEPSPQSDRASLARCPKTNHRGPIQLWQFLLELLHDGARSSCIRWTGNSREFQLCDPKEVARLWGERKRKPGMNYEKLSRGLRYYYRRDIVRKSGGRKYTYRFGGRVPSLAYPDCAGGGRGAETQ
Procedure, shortened: as §1

ELF3 = molecular target: T11, ELF3 (Homo sapiens, UniProt P78545 1-371); settings: protein: recombinant; tags: N-terminal GST; dsDNA, one strand shown
T11 sequence: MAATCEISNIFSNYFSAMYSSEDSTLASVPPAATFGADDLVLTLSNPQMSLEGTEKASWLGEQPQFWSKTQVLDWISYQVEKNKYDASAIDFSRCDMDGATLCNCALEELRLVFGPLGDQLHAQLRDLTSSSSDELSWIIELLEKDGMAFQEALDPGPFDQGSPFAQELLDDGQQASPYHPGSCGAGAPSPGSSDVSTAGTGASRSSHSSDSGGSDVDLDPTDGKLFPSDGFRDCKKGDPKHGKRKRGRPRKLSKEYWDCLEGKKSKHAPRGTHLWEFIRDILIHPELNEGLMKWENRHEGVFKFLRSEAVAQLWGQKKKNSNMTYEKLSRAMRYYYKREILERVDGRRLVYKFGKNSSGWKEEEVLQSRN
Procedure, shortened: as §1

CRX = CRX (Homo sapiens, UniProt O43186 1-299); settings: protein: recombinant; tags: N-terminal GST; dsDNA, one strand shown
CRX, sequence (O43186 whole entry): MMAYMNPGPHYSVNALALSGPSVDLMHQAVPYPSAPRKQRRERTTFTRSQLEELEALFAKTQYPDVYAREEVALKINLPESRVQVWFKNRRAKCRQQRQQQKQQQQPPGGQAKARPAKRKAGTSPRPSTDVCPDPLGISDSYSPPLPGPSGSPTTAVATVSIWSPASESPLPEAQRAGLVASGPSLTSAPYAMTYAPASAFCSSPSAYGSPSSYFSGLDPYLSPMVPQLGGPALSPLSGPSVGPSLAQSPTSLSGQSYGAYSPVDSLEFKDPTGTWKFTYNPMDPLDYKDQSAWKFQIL
Procedure, shortened: as §1

ETV1 = ETV1 (Homo sapiens, UniProt P50549 1-477); settings: protein: recombinant; tags: N-terminal GST; dsDNA, one strand shown
ETV1, sequence (P50549 whole entry): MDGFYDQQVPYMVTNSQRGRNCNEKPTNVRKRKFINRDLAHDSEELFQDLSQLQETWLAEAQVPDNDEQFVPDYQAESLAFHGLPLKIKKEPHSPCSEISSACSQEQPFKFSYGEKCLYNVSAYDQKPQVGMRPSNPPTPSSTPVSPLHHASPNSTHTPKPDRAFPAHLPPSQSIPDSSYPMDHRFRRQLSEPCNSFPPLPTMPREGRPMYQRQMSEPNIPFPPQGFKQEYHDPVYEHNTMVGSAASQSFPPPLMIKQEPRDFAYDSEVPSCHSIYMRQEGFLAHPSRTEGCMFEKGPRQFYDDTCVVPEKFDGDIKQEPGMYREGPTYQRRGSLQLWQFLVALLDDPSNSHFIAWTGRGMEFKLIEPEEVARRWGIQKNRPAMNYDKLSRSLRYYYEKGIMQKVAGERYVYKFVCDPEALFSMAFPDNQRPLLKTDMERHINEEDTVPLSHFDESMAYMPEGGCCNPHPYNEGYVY
Procedure, shortened: as §1

Question: What does the source list for GATTAC?
Answer: binding signal (FLI1): 1.16 fold enrichment (6-mer frequency, TF over GST control); binding signal (ELK1): 1.1 fold enrichment (6-mer frequency, TF over GST control); binding signal (GABPA): 1.13 fold enrichment (6-mer frequency, TF over GST control); binding signal (ERG): 1.12 fold enrichment (6-mer frequency, TF over GST control); binding signal (ELF1): 1.07 fold enrichment (6-mer frequency, TF over GST control); binding signal (EHF): 1.12 fold enrichment (6-mer frequency, TF over GST control); binding signal (SPI1): 1.09 fold enrichment (6-mer frequency, TF over GST control); binding signal (SPIB): 1.15 fold enrichment (6-mer frequency, TF over GST control); binding signal (ELK3): 1.18 fold enrichment (6-mer frequency, TF over GST control); binding signal (FEV): 1.05 fold enrichment (6-mer frequency, TF over GST control); binding signal (ETV5): 1.06 fold enrichment (6-mer frequency, TF over GST control); binding signal (HSF1): 2.08 fold enrichment (6-mer frequency, TF over GST control); binding signal (SPIC): 1.13 fold enrichment (6-mer frequency, TF over GST control); binding signal (ELF4): 1.08 fold enrichment (6-mer frequency, TF over GST control); binding signal (ELK4): 1.23 fold enrichment (6-mer frequency, TF over GST control); binding signal (ETV2): 1.1 fold enrichment (6-mer frequency, TF over GST control); binding signal (ELF3): 1.04 fold enrichment (6-mer frequency, TF over GST control); binding signal (CRX): 3.27 fold enrichment (6-mer frequency, TF over GST control); binding signal (ETV1): 1.1 fold enrichment (6-mer frequency, TF over GST control)
